NS1 inh – qHTS Assay for Inhibitors of Influenza NS1 Protein Function; AID 2326, 2010; Potency, µM (series often up to 46.1 µM), without a hit: top-dose activity, positive = more growth; 0.4% of 270,000 active; further: potency means the concentration at half of the fitted maximal effect; actives are rising curves; nearly all actives have a fitted effect of over 50% in size
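Growth recovery, yeast-based: influenza A NS1 expressed in S. cerevisiae causes slow growth, and suppressors are detected by OD600. The parent strain without NS1 is used as positive control.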
Shiga toxin inh – A qHTS for Small Molecule Inhibitors of Shiga Toxin; AID 2315, 2010; Vero cells, Shiga toxin protein synthesis inhibition reporter; inhibition, % at 38.7 µM; 9.2% of 290,000 active; in the data active means inhibition mostly above about 28%, no sharp cut-off; inactive means mostly below about 43%; further: 0% is about no effect
SARS PLpro yeast – qHTS of Yeast-based Assay for SARS-CoV PLP; 0.19% of 330,000 active; S. cerevisiae expressing SARS-CoV PLpro, growth rescue; Potency, µM (highest dose often 32.9 µM), without a hit: at the top dose activity, positive = growth rescue, usual class: activators; AID 485353, 2010; further: potency means the concentration at half of the fitted maximal effect; 0% is about no effect; nearly all actives have a fitted effect of over 55% in size
TbPYK inhibitor – qHTS of Trypanosoma Brucei Inhibitors | pyruvate kinase (Trypanosoma brucei), Q57TT1 | TbPYK enzyme, Kinase-Glo Plus ATP luminescence, 45 min | Potency, µM (titrated, usually from 76.8 µM), for inactives: top-dose activity, negative = inhibition, hits mostly inhibitors | 0.12% of 410,000 active; active means well fitted curve in the direction sought with a large enough effect; inconclusive means small, poorly fitted or top-dose-only effect, or another doubt; inactive means no such curve, though single readings can be large; an effect the other way counts as inactive or inconclusive; further: potency means the concentration at half of the fitted maximal effect; on the % scale 0 is the no-effect control and ±100 the full control effect; nearly all actives have a fitted effect of over 50% in size
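Luminescent Kinase-Glo Plus end-point after 45 min room-temperature reaction of T. brucei pyruvate kinase started with 130 uM ADP (final). Buffer TEA 50 mM pH 7.2 with KCl, MgCl2, BSA, Tween-20; titration-based qHTS with fitted concentration-effect curves.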
LmPK inh – qHTS Assay for Inhibitors of Leishmania Mexicana Pyruvate Kinase (LmPK) | Q27686 | purified LmPK, Kinase-Glo ATP luminescence, 1 h | Potency, µM (titrated, usually from 57.5 µM), inactives show at the top dose activity change, negative = inhibition, hits mostly inhibitors | 0.37% of 290,000 active | AID 1721, 2009; active means well fitted curve in the direction sought with a large enough effect; inconclusive means small, poorly fitted or top-dose-only effect, or another doubt; inactive means no such curve, though single readings can be large; an effect the other way counts as inactive or inconclusive; further: potency means the concentration at half of the fitted maximal effect; on the % scale 0 is the no-effect control and ±100 the full control effect
Target sequence (Q27686 whole entry, looked up): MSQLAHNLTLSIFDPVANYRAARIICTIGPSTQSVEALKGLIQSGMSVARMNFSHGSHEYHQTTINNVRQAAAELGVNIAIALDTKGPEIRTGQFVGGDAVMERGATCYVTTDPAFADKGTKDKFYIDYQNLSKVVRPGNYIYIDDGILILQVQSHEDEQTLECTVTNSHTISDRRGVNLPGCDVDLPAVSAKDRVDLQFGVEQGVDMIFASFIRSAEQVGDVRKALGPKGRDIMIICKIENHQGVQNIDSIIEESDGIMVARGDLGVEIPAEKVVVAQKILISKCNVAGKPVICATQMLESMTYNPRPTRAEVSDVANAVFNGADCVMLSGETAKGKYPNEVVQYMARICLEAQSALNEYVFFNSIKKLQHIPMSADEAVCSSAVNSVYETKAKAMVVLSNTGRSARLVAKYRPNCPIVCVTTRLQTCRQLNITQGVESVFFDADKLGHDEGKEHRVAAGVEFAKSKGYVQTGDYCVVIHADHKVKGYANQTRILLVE
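ATP generated from ADP (0.1 mM) and PEP (0.5 mM) by 0.1 nM LmPK over 1 h at room temperature (pH 7.2 imidazole buffer) was detected by coupled luciferase luminescence. Values were normalized to uninhibited and no-enzyme wells.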
CHX counter – Cycloheximide Counterscreen for Small Molecule Inhibitors of Shiga Toxin | cell reporter, cycloheximide protein synthesis inhibition counterscreen | max response, % | 12% of 300,000 active | AID 2314, 2010; in the data active means max response mostly above about 13%, no sharp cut-off; inactive means mostly below about 14%; further: read at 38.3 µM for the half of the compounds with a filed dose; 0% is about no effect
Active calls of the source: *; ? = inconclusive; . = not tested or not shown; [ ] = dose if it differs, or a comment. The sample as a whole holds a higher share of hits than the screen did. Unless noted, the call rests on the fitted dose curve.

SMILES	NS1 inh	Shiga toxin inh	SARS PLpro yeast	TbPYK inhibitor	LmPK inh	CHX counter
COc1ccc(C)cc1NC(=O)c1nnn(Cc2cccc(Br)c2)c1N	.	.	.	8%	.	.
Cc1ccccc1OCC(=O)N(Cc1nc(-c2ccccc2)no1)C(C)C	-21%	-1	-3%	4%	1%	-1
COCCN1C[C@@H](CO)O[C@@H](n2cnc3c(NCCCO)ncnc32)C1	.	.	.	0%	.	.
CCOC(=O)c1cc(-c2ccccc2)sc1NC(=O)CC	-11%	-9	-5%	-11%	4%	-1
Cc1cc(C)c(C)c(S(=O)(=O)N2CCC(C(=O)NCC(c3ccccc3)N(C)C)CC2)c1C (configuration not stated)	-5%	2	1%	0%	4%	-4
COc1ccc(S(=O)(=O)N2CCN(Cc3nc4ccc(C)cc4o3)CC2)cc1Cl	.	.	.	1%	.	.
Cc1ccc(C(=O)OCc2nnc(-c3ccc(Br)cc3)o2)cc1	.	19	-17%	0%	9%	4
N#Cc1ccccc1Cn1cc(C(=O)c2ccco2)c2ccccc21	-39%	23*	-10%	2%	0%	47*
O=C(NCc1ccccc1F)c1cccc(NC(=O)N2CCSc3ncccc32)c1	.	.	.	-1%[15.4 µM]	.	.
O=C(CCl)N(CCc1ccccc1)CCc1ccccc1	-22%	-3	-18%	4%	-1%	19
Cc1ccc(C)c(NC(=O)CCN2CCOCC2)c1	-3%	-11	2%	-8%	-1%	-3
Cn1c2ccccc2c(=O)c2ccc(Cl)cc21	.	.	.	-4%	.	.
O=C1c2ccccc2C(c2nnnn2-c2ccc3c(c2)OCCO3)N1Cc1ccc2c(c1)OCO2 (configuration not stated)	.	.	.	2%	.	.
COc1ccc(/C=C2\Oc3cc(OCC(=O)N4CCC(C(=O)O)CC4)ccc3C2=O)c(OC)c1OC	?	15	-2%	-6%	-7%	9
Cc1ccc(OCCNC(=O)c2ccco2)cc1C	-71%	74*	-6%	0%	-3%	17*
O=C(Nc1ccc([N+](=O)[O-])cc1)Nc1ccc(OC(F)F)c(Cl)c1	-24%	-9	-123%	-10%	0%	-6
COc1ccc(NC(=S)N2CCc3ccccc32)cc1OC	15%	90*	8%	1%	-9%	40*
COc1ccc(C(=O)Nc2ccc(OC)c(OC)c2)cc1	-10%	63*	2%	-2%	-3%	33*
Clc1ccc(N/N=C/c2ccncc2)cc1Cl	-32%	60*	-86%	-4%	1%	38*
COCCCn1nnnc1SCC(=O)Nc1nc(C)c(C)s1	4%	-14	23%	1%	-1%	18*
O=C(Nc1ccc2snnc2c1)N1CCCCC1	4%	29	0%	-4%	-1%	19*
Cc1ccsc1C(=O)OCc1nc2ccsc2c(=O)[nH]1	.	.	0%	-14%	.	.
CCOc1cc(/C=N/Nc2nnc(C)n2N)ccc1O	-2%	50*	-7%	2%	-1%	25*
CC(C)Sc1ccccc1C(=O)Nc1ccc2c(c1)n(C)c(=O)n2C	-5%	-1	1%	-2%	0%	-3
CCOC(=O)c1ccc(N=Nc2c(C)c(C#N)c(O)[nH]c2=O)cc1	3%	83*	2%	-9%	-5%	46*
SMILES	NS1 inh	Shiga toxin inh	SARS PLpro yeast	TbPYK inhibitor	LmPK inh	CHX counter
Cc1cccc(C)c1OCc1cc(C(=O)N2CCC(c3ccccc3)CC2)no1	-15%	100*	-3%	-10%	-2%	41*
N#C/C(=C\c1cccc(O)c1)c1nc2ccccc2o1	-53%	85*	-3%	4%	-2%	59*
C/C(=N\NC(=O)CSc1nc2ccccc2[nH]1)c1ccncc1	.	-11	-1%	0%	0%	-2
NCCc1nc2ccccc2s1	.	-5	3%	-1%	0%	5
C/C(N)=C(/C#N)C(=O)COC(=O)CNC(=O)c1ccc(Cl)cc1Cl	.	68*	-7%	0%	-1%	13*
COc1ccc(CC(=O)OCC(=O)c2ccc(F)cc2)cc1	.	.	8%	-1%	.	.
CN(Cc1nc(-c2ccccn2)no1)S(=O)(=O)c1ccc(Br)cc1	-4%	12	-1%	-12%	0%	3
CCC(Sc1nnnn1C)C(=O)Nc1ccc(C(C)=O)cc1 (configuration not stated)	-4%	115*	0%	-3%	-2%	23*
Cc1ccc(-c2nnc(-c3cccs3)o2)cc1	-31%	72*	0%	0%	?	31*
CC(=O)c1cccc(Nc2nc(-c3cccnc3)cs2)c1	-23%	58*	-14%	-1%	-5%	51*
CC(=O)Nc1ccc(NC(=O)C(F)(F)F)cc1	11%	-5	7%	-6%	7%	-4
Cc1cccc(C(=O)NC(=S)Nc2ccc3[nH]c(=O)[nH]c3c2)c1	2%	18	-1%	-10%	1%	16*
O=C(OCC(=O)N1CCc2ccccc21)c1ccccn1	-2%	52	-2%	-4%	-7%	32*
O=C(CCCSc1nc2ccccc2s1)NCc1ccc2c(c1)OCO2	0%	-19	9%	-11%	-3%	17*
O=C(Nc1ccccc1)c1ccc(NCCc2ccccc2)c([N+](=O)[O-])c1	3%	-10	4%	-9%	-5%	-2
COc1cc2[nH]c(=O)n(CCCC(=O)NCc3ccccc3Cl)c(=O)c2cc1OC	.	.	.	-6%	.	.
CC(C)(C)c1cc(NC(=O)Nc2ccc(-c3cn4c(n3)sc3cc(OCCN5CCOCC5)ccc34)cc2)no1	.	.	.	1%	.	.
CN(C)S(=O)(=O)c1ccc(N2CCCC2)c(C(=O)Nc2nc(-c3ccc(F)c(F)c3)cs2)c1	18%	32	-23%	-2%	-1%	28*
Nc1ccc2c(c1)Oc1ccccc1C=C2	.	16	-1%	1%	5%	16
C/C=C\C1=CCCC1Nc1ncnc2ccc(-c3c(C)noc3C)cc12 (configuration not stated)	.	32	.	.	.	12
O=C(COc1ccccc1)n1nc(-c2ccc(Cl)cc2)nc1NCc1ccco1	-5%	26*	8%	.	-7%	48*

Source: PubChem BioAssay (National Center for Advancing Translational Sciences (NCATS))
